# Experimental data: PubChem BioAssay (NCI)
# Values joined by “and” are separate entries in the source; they are usually repeats but may differ in a detail not shown here. Identical values can stand only once. About 83,000 compounds went through this panel and 20% of them were active in at least one assay; those are over-represented in the sample as a whole.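 Assay: single dose, 48 h. Readout: percent growth (0 = no net growth; negative = cell death). Active: <10.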 Values without a mark were called inactive. Active and inactive are the calls of the source.
# Test system: MDA-MB-468 breast
# Assay: NCI-60 one-dose screen, 48 h (100 = growth as untreated, 0 = no growth, -100 = all killed)
# Details: 10 µM unless noted
row,Compound,growth
1,COc1ccc(-c2cc(C(=O)N=Nc3c(O)[nH]c4ccc(Br)cc34)no2)cc1,103%
2,COC(=O)c1nc(-c2ccc(C)cc2)oc1N1CCOCC1,82.1%
3,CNCc1cccc2c1OCCOCCOCCC(C)S(=O)(=O)c1ccc(cc1)-c1cnc(N)c(n1)C(=O)N2 (stereo not given),53.1%
4,C[C@@H]1C(=O)[C@@H]2C[C@@H](O)[C@@H](O)C[C@]2(C)[C@H]2CC[C@@]3(C)C(=C12)CC[C@@H]3[C@@](C)(O)[C@H](O)CCC(C)(C)O,103%
5,CC(Nc1c(C#N)cnc2ccc(-c3cnc(N)nc3)cc12)c1ccccc1 (stereo not given),-9.18% (active)
6,Cc1cc(N2CCCC2)nc(NC2CCCC(Nc3ccnc4cc(Cl)ccc34)C2)n1 (stereo not given),-56.1% (active)
7,CC(=O)c1ccc(N2C(=O)c3ccc(Oc4ccccc4)cc3C2=O)cc1,105%
8,C=C1C(=O)O[C@H]2[C@H]1CC/C(COC(=O)CCCCCCC(=O)OC/C1=C/CC[C@@]3(C)O[C@H]3[C@H]3OC(=O)C(=C)[C@@H]3CC1)=C\CC[C@@]1(C)O[C@@H]21,-23.9% (active)
9,CCCCCCNC(=O)Oc1ccc(/C(=C(/C)c2ccc(Cl)cc2)c2ccc(OCCN3CCCCCC3)cc2)cc1,35.9%
10,CCN(CC)Cc1cc(Nc2c3ccccc3nc3cc(Cl)ccc23)ccc1O,-72.4% (active)
11,N=C(N)N=Nc1ccc(NN=C(N)N)cc1,103%
12,COc1cc(-c2nc(Nc3nc4ccccc4[nH]3)nc(N)c2C#N)cc(OC)c1OC,48.5%
13,O=CNc1cc(Cl)cc(Cl)c1,103%
14,O=C(N/N=C/[C@@H](O)[C@H](O)[C@H](O)CO)c1ccc(NC(=O)c2cccnc2)cc1,101%
15,O=c1[nH]ccc2nc(N3CCC(O)CC3)nc(Nc3cccc(C(F)(F)F)c3)c12,14.5%
16,N/C(=N\c1nc2ccc([N+](=O)[O-])cc2s1)C(Cl)(Cl)Cl,3.78% (active)
17,C#CCSc1nnnn1-c1ccc(Br)c(C)c1,67.2%
18,Cc1cc(Cl)cc(NS(=O)(=O)c2ccc(-c3cnc(C4CC4)o3)cc2)c1,11.3%
19,O=C1c2c(c3c4ccccc4n(CCCCCCN4CCOCC4)c3c3[nH]c4ccccc4c23)C(=O)N1O,103%
20,O=C(/C=C/c1c(-c2ccccc2)[nH]c2ccccc12)S(=O)(=O)c1ccccc1,18.7%

row,Compound,growth
1,COc1ccc(-c2nc(SCC(C)C)nc(Nc3ccc(C(=O)O)cc3)c2C#N)cc1,91.3%
2,CCCCNC(=O)Oc1ccc(/C(=C(\C)c2ccc(Cl)cc2)c2ccc(OCCN3CCCCC3)cc2)cc1,62.9%
3,Cc1ccc(Nc2nc(SC(C)C)nc(-c3ccccc3)c2C#N)cc1,96.7%
4,Nc1ccc(S(=O)(=O)c2ccc(Cl)cc2)cc1,91.7%
5,C/C=C/C1OC23CCCCC2C(C#N)(C(=N)O3)C1(C#N)C#N (stereo not given),77.7%
6,COc1ccc(-c2cc(-c3ccc(Cl)cc3)nc(SCCCCCCC(=O)NO)n2)cc1OC,55.2%
7,COc1ccc(N=c2nc3sc4cc(Cl)ccc4n3c(N)c2C#N)cc1,-7.79% (active)
8,COc1ccc(OCC(=O)Nc2ccc(-c3nc4ccccc4s3)cc2C)cc1,7.38% (active)
9,COc1cc2c(-c3cc4c(cc3CNCCc3ccc5c(c3)OCO5)OCO4)cccc2c(OC)c1O,-8.75% (active)
10,C=C1C(=O)O[C@H]2[C@H]1CC/C(COC(=O)CCCCCCCCC(=O)OC/C1=C/CC[C@@]3(C)O[C@H]3[C@H]3OC(=O)C(=C)[C@@H]3CC1)=C\CC[C@@]1(C)O[C@@H]21,-32.7% (active)
11,COC(=O)[C@]12CC[C@@H](C)[C@H](C)[C@@H]1C1=CC[C@@H]3[C@@]4(C)C(C=O)=C[C@@](C)(COS(C)(=O)=O)C4=CC[C@@]3(C)[C@]1(C)CC2,-59.8% (active)
12,Nc1cccc(-c2nc3sccn3c2-c2ccnc(NCCCNS(=O)(=O)c3ccc(C(F)(F)F)cc3)n2)c1,0.59% (active)
13,CS(=O)(=O)c1ccc(N/N=C/c2c(-c3ccc(S(C)(=O)=O)cc3)[nH]c3ccc(F)cc23)cc1,64.3%
14,O=C(CBr)c1ccc(OC(=O)c2ccccc2)cc1,116%
15,Clc1ccc2c(NCCCN3CCN(c4nc(N5CCOCC5)nc5ccccc45)CC3)ccnc2c1,-74.3% (active)
16,COc1ccc(Cn2cc3c(c2-c2cc(OC)c(OC)c(OC)c2)CCc2c(CO)noc2-3)cc1,-17.8% (active)
17,CCCCCCCCNC(=O)[C@@H](N)CSCOC(C)=O,89.8%
18,CC1=CC(C)(C)NC(=S)N1c1ccc(Cl)cc1,97.6% and 105%
19,Cc1ccc(S(=O)(=O)c2nc(-c3ccccc3)oc2S(C)=O)cc1 (stereo not given),-59% (active)
20,N#Cc1cccc(F)c1,111%
